# PMC4336329 (PLoS ONE, 2015)
# Screen size: about 310,000 compounds; about 14,000 (4.5%) showed an effect of 50% or more. The effect is printed as a negative number. This excerpt belongs to a sample that is enriched for strong results.
# Target: human ether-à-go-go-related gene (hERG) potassium channel (human, UniProt Q12809)
# Experiment: primary screen, population patch clamp on CHO cells stably expressing hERG; higher = less effect of the substance
# 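Also: peak tail current of the secondary pulse compared with the same well before compound.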
# Chain of human ether-à-go-go-related gene (hERG) potassium channel (Q12809 whole entry, looked up): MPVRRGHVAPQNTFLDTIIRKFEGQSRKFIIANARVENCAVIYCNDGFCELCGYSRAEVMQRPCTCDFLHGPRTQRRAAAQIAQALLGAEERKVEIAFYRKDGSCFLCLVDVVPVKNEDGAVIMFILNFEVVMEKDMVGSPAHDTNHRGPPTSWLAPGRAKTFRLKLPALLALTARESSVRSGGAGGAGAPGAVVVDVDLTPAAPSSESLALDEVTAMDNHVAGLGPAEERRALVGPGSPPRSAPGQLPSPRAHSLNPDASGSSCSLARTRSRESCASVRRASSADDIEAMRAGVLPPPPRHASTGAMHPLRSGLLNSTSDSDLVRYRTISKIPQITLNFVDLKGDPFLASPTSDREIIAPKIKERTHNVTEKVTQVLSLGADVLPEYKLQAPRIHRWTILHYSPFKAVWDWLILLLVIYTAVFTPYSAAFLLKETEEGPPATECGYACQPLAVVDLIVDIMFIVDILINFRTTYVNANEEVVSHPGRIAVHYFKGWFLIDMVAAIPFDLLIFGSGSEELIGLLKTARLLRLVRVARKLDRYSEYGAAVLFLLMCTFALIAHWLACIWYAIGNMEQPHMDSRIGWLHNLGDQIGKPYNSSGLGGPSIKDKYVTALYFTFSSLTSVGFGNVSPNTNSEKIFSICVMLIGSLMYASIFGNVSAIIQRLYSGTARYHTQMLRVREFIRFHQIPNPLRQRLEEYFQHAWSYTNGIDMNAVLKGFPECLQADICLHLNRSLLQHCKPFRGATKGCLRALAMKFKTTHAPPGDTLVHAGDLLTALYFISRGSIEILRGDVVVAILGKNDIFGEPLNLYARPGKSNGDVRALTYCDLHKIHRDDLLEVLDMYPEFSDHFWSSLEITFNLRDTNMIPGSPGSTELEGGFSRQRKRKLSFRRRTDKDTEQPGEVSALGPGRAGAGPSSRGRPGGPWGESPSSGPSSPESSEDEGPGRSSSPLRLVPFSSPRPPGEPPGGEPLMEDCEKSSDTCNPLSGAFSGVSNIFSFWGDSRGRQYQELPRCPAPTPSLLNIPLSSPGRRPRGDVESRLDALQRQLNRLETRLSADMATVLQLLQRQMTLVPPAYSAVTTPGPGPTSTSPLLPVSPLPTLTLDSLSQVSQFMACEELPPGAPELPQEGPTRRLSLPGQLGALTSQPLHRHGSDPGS
row,SMILES,"hERG current change (%, negative = inhibition) at 10uM [%]"
1,O=C(O)C(Cc1ccccc1)N1C(=O)/C(=C/c2ccccc2)SC1=S (centres unmarked),-0.221
2,CCCCc1ccc(NC(=O)CSc2nc(=O)n(CCN(CC)CC)c3c2CCCC3)cc1,-66.7
3,O=C(CCCOc1ccc(Cl)cc1Cl)NCCCn1ccnc1,-62.5
4,CCOc1ccc(C(=O)NCC(=O)NCC(c2cccs2)N2CCOCC2)cc1 (centres unmarked),4.69
5,Cc1cccc(NC(=O)CCN2C(=O)C3C4C=CC(C4)C3C2=O)c1 (centres unmarked),13.6
6,CCOC(=O)N1CCN(c2nc(-c3cccs3)nc3ccccc23)CC1,-1.74
7,COc1ccc(-c2[nH]nc3c2C(c2ccccc2OC(=O)N2CCOCC2)C(C#N)=C(N)O3)cc1 (centres unmarked),4.69
8,COC(=O)c1cc(C(=O)N2CCN(c3cccc(C)c3C)CC2)cc([N+](=O)[O-])c1,-39.6
9,Cc1ccc(N2CCN(CCCCN3C(=O)C4CCCN4C3=O)CC2)cc1.Cl (centres unmarked),-23.9
10,Cc1ccc(CN2CCc3[nH]c(=O)[nH]c(=O)c3C2)cc1,17.5
11,CN(C)C(=O)c1ccccc1Sc1ccc(Cl)cc1Cl,-70.4
12,CN(C)CCCN(C(=O)COc1ccccc1)c1nc2ccc(Cl)cc2s1.Cl,-67.1
13,C/C(=C\c1ccccc1F)C1Nc2cccc3cccc(c23)N1,13.1
14,CCCCCOc1ccc(NC(=O)C(=O)NCC2CCCN2CC)cc1 (centres unmarked),-77.9
15,CCCCN=C1SC(C(=O)Nc2sc3c(c2C(=O)OC)CCC3)C(N)=C1C(=O)N1CCOCC1 (centres unmarked),-1.11
16,Cc1nc2nc(COc3ccccc3)[nH]n2c(=O)c1Cc1ccccc1,0.308
17,O=C(CC1SC(N2CCCCC2)=NC1=O)Nc1ccc(C(=O)O)cc1 (centres unmarked),22.1
18,Cc1ccc(N(C(=O)c2csnn2)C(C(=O)NC2CCCCC2)c2cccnc2)c(C)c1 (centres unmarked),-5.38
19,CC(=O)c1cccc(NC(=O)CSc2n[nH]c(-c3ccncc3)n2)c1,10.5
20,Cc1c(C)n(CCCN(C)C)c2ncnc(Nc3ccc(F)cc3)c12,-50.8
21,COc1ccc(C2c3sc(=O)[nH]c3SC3C4CCC(C4)C23)cc1OC (centres unmarked),-17.5
22,O=C(Nc1cc([N+](=O)[O-])ccc1N1CCOCC1)c1cccs1,1.15
23,CN(C(=S)Nc1ccc(SC(F)F)cc1)C(c1ccccc1)c1ccccc1,-0.128
24,NC(=O)NCc1cccs1,7.27
25,O=[N+]([O-])c1ccc(N2CCN(Cc3ccc4c(c3)OCO4)CC2)nc1,-54.4
26,Br.O=[N+]([O-])c1ccc(CSC2=NCCN2)cc1,-15.3
